# From PubChem BioAssay (NCI)
# Compounds without any hit were thinned out: in the full panel of roughly 83,000, 20% have a hit.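 How to read the values: 0–100, growth inhibition (40 = 60% inhibited); 0, no net growth; -100 to 0, cell death (-40 = 40% of starting cells died; -100 = all dead).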 Unmarked numbers belong to inactive results. Calls of active or inactive are those of the source. How the source made its calls: active means growth percent below 10; inactive means the rest.
# What was measured:
# Test in all cases: NCI-60 one-dose screen, 48 h (100 = growth as untreated, 0 = no growth, -100 = all killed)
# Details in all cases: 10 µM unless noted
# [1] = system: NCI-H23 lung
# [2] = system: NCI-H226 lung
# [3] = system: NCI-H322M lung
# [4] = system: HOP-62 NSCLC
# [5] = system: NCI-H460 lung
# [6] = system: HOP-92 NSCLC
# [7] = system: NCI-H522 lung
# [8] = system: A549/ATCC NSCLC
# [9] = system: 786-0 renal
# [10] = system: COLO 205 colon
# [11] = system: DU-145 prostate
# [12] = system: K-562 leukemia
# [13] = system: MALME-3M melanoma
# [14] = system: MDA-MB-231 breast
# [15] = system: RXF 393 renal
# [16] = system: SF-268 CNS
# [17] = system: SF-295 CNS
# [18] = system: SF-539 CNS
# [19] = system: M14 melanoma
SMILES,growth [1],growth [2],growth [3],growth [4],growth [5],growth [6],growth [7],growth [8],growth [9],growth [10],growth [11],growth [12],growth [13],growth [14],growth [15],growth [16],growth [17],growth [18],growth [19]
Cn1c(=O)c2c(nc3n2CCN(CCc2ccc(OCCN4CCOCC4)cc2)C3)n(C)c1=O,101%,100%,100%,106%,107%,96.6%,94.2%,99.4%,99.6%,115%,109%,109%,106%,104%,111%,105%,106%,109%,105%
CCOC(=O)c1cc(/C(=N\O)c2cc(OC)c(OC)c(OC)c2)n2cc(C)cc(C)c12,55.2%,74.3%,66.2%,32.3%,4.9% (active),51.9%,-10.6% (active),34.9%,19.1%,11.5%,41.9%,12.5%,37.8%,34.7%,36.1%,38.7%,1.85% (active),15.8%,10.5%
Nc1ccc(S(=O)(=O)c2ccc(Cl)cc2)cc1,97.9%,98%,91.4%,97.8%,96%,93.4%,89.7%,86.6%,99%,109%,104%,109%,85.7%,92.3%,113%,96.8%,98.2%,86%,96.1%
O=C(C[N+](=O)[O-])c1ccc(Cl)cc1,104%,110%,112%,104%,111%,101%,109%,106%,98.5%,116%,111%,103%,114%,110%,115%,108%,111%,104%,101%
C=CCc1cc(Cl)cc2c(OC(C)=O)c(C(C)=O)c(-c3ccccc3)nc12,91.8%,103%,106%,89.2%,106%,105%,96.4%,102%,107%,108%,112%,109%,104%,90.7%,130%,109%,114%,110%,104%
C=CCOc1ccc(/C(O)=C2\C(=O)C(=O)N(c3nccs3)C2c2ccccc2F)cc1 (configuration not stated),119%,102%,80%,92.3%,94.4%,106%,100%,95.4%,95.5%,104%,114%,109%,92.1%,112%,-20.5% (active),116%,85.1%,125%,82.7%
COc1cc(C(=O)N2CCN(C(=O)c3ccco3)CC2)c(N)cc1OCc1ccccc1,111%,88.4%,91.3%,94.6%,113%,61%,84.4%,93.3%,95.6%,125%,115%,85.3%,107%,101%,89.9%,108%,115%,98.2%,102%
C=C1C(=O)O[C@H]2[C@H]1CC/C(COC(=O)NCCc1ccc(OC)cc1)=C\CC[C@@]1(C)O[C@@H]21,66.6%,0.324% (active),88.4%,62.6%,68.7%,21.9%,-64.6% (active),64.1%,-31.9% (active),-52.6% (active),-12.2% (active),2.33% (active),-8.71% (active),1.63% (active),-30.6% (active),45.9%,80.3%,26.6%,25.1%
